Screening data from PubChem.
GPR151 activ: activators of human GPR151, primary screen, cell-based, PathHunter beta-arrestin, luminescence; PathHunter beta-arrestin GPR151 cells; activation, % at 11.2 µM; 650,000 compounds, 1% hits; AID 1508602, 2020; in the data active means activation above about 4.9%;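 further: 0% = median of compound wells and 100% = cells with positive control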
FBW7 activator: FBW7 E3 ligase activators, primary screen, biochemical, AlphaScreen, human. AID 1259310, 2017. normalized activity (activation), % at 26.1 µM. 650,000 compounds, 0.13% hits. AlphaScreen FBW7–phospho-cyclin E peptide binding, activator screen; in the data active means normalized activity above about 1.9%;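 further: purified mutant Fbw7 with reduced substrate affinity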
Target sequence (Q969H0 whole entry, looked up): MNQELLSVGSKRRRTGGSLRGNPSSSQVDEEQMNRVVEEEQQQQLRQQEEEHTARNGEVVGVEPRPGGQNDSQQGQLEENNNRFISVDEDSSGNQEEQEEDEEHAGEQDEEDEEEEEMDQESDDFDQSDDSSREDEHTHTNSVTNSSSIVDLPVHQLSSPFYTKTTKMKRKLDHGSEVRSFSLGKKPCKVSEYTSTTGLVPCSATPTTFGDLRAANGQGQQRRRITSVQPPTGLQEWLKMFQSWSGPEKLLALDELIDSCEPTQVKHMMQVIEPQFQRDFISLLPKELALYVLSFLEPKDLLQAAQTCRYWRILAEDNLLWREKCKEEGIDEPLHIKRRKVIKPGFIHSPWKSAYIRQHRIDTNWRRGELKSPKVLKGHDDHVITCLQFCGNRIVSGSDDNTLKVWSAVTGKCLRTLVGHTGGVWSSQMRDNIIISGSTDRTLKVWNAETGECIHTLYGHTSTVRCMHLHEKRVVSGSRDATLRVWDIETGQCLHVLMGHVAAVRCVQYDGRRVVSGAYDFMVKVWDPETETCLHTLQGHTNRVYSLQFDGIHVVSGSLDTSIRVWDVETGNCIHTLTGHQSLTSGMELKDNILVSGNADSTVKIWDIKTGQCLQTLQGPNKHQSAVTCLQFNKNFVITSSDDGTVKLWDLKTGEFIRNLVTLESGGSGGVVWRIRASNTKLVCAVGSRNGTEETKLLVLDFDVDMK
MITF inh: MITF inhibitors, primary screen, biochemical, AlphaScreen, human | AlphaScreen MITF homodimerization, bead proximity signal | 650,000 compounds, 0.91% hits | inhibition, % at 2.6 µM | Microphthalmia-associated transcription factor (Homo sapiens), O75030; in the data active means inhibition above about 50%;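 further: 0% = vehicle wells with protein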
TEAD-YAP inh: TEAD-YAP interaction inhibition, primary screen, TEAD-YAP interaction inhibitor project, luminescence, HEK-TIYL cells; TEAD-Gal4/YAP UAS-luciferase luminescence; inhibition, % at 9.12 µM; 640,000 compounds, 1.4% hits; in the data active means inhibition above about 32%;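 further: 0% = median of test compound wells and 100% = reference inhibitor wells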
* marks the source's active call; other numbers are inactive results; ! = not confirmed by another sample. Shown are actives, neighbours in structure and some others; about 3.4% of the full set was active somewhere.

SMILES	GPR151 activ	FBW7 activator	MITF inh	TEAD-YAP inh
CCOc1ccc(-n2c(-c3ccccc3)c[n+]3c2CCC3)cc1	-0.1	0.0	0.7	49.0*
NS(=O)(=O)c1ccc(NC(=O)COC(=O)c2sc3ccccc3c2Cl)cc1	1.7	-0.1	5.7	2.0
c1ccc(-n2cnc3c(NCCN4CCOCC4)nc(Nc4ccncn4)nc32)cc1	-0.7	0.1	10.1	29.1
COc1cc(CNCCO)cc(Br)c1OCc1ccccc1F	0.5	0.1	-8.7	-7.6
CCC(=O)Nc1nc(C)c(-c2csc(Nc3ccc(OC)cc3)n2)s1	-1.0	-0.1	10.6	33.5*
N#Cc1c(OCCN2C(=O)c3ccccc3C2=O)cccc1-n1cccc1	-0.7	0.1	16.8	-2.9
O=S(=O)(c1ccc(NC(=S)N/N=C/c2cccc(O)c2O)cc1)N1CCOCC1	-0.1	-1.3	59.4*	3.6
COc1ccc(C(=O)Nn2c(SCC(=O)NC3CCCCC3)nc3ccccc3c2=O)cc1	-1.2	0.3	9.4	80.9*
O=C(/C=C/c1ccco1)Nc1ccccn1	-7.2	-1.8	1.4	50.8*
CCOC(=O)Nc1ccc2c(c1)N(C(=O)OCC)c1ccccc1CC2	0.4	-0.1	4.8	48.2*
O=C(/C=C/Nc1ccc(F)cc1Br)c1ccccc1	-4.5	-0.1	5.9	85.9*
Cc1ccc(C(=O)NCC2CCC3(CCN(C(=O)c4ccoc4)CC3)O2)cc1C (stereo not given)	1.6	0.2	7.0	12.7
CCCNC(=O)CCn1nc(-c2ccc(C)cc2)c2ccccc2c1=O	0.0	-0.1	16.7	1.7
CC(C)c1nccn1CC1CCN(C(=O)c2ccccc2Cl)CC1	-0.3	0.0	8.8	33.2*
CC1=Nc2cc(C(=O)NCCN3CCOCC3)ccc2Sc2ccc(Cl)cc21	-0.7	0.2	9.2	0.5
CC1CCc2c(sc(NC(=O)c3ccccc3)c2C(=O)O)C1 (stereo not given)	-3.9	0.5	15.9	70.3*
COCCNc1ccnc2c(-c3ccc4c(c3)OCO4)cnn12	-2.4	0.2	9.9	50.7*
CCOc1ccc(-c2cnc3ccccc3n2)cc1	-5.3	0.2	8.1	75.3*
CCOC1CCCCC1NS(=O)(=O)c1ccccc1 (stereo not given)	1.9	0.1	8.6	7.2
N#Cc1ccsc1NC(=O)c1ccccc1	-3.2	0.1	-13.2	-12.3
COC(=O)c1ccccc1NC(=O)C(C)N(c1cc(C)cc(C)c1)S(C)(=O)=O (stereo not given)	0.1	0.2	-4.4	12.4
Cc1ccn2cc(-c3ccccc3Br)nc2c1	-5.6	-0.1	5.8	32.5*
O=C(c1ccn(-c2ccnc(Nc3ccc(N4CCOCC4)cc3)c2)n1)N1CCC(O)CC1	0.1	0.1	-2.1	60.3*
CCCOC(=O)C1=C(C)NC2=C(C(=O)CC(c3ccc(OC)c(OC)c3)C2)C1c1cccc(Cl)c1 (stereo not given)	0.4	0.6	7.6	35.1*
O=C(Nc1ccncc1)c1ccc2c(c1)C(=O)N(C1CCCCC1)C2=O	-0.5	-0.1	-9.4	32.2*
SMILES	GPR151 activ	FBW7 activator	MITF inh	TEAD-YAP inh
COc1ccc(NC(=O)C(C)Oc2ccc(Br)cc2)cc1OC (stereo not given)	0.0	-0.2	-2.8	1.1
Cc1nn(CC(N)=O)c(=O)c2cc3sccc3n12	2.0	0.3	-12.4	-10.9
Cc1cncc2cccc(NC3CCN(C(=O)C(N)c4ccc(Cl)cc4)CC3)c12 (stereo not given)	-0.5	-0.2	13.7	-8.7
CCCNc1nc(NCCN2CCOCC2)nc2c1ncn2-c1ccsc1	-2.3	-0.2	6.0	33.9*
CC(C(=O)N/N=C/c1ccccc1O)n1nnc2ccccc21 (stereo not given)	-0.8	-0.5	28.8	3.0
COC(=O)Nc1nc2ccc(C(=O)c3ccc(F)cc3)cc2[nH]1	0.1	0.2	11.6	34.7*!
Cc1nc(C)n(-c2ccc(Nc3nccc(N(CCO)Cc4ccccc4)n3)cc2)n1	0.7	-0.1	-6.0	51.5*
COc1cccc(C2=CC(c3ccc(OC)cc3OC)n3ncnc3N2)c1 (stereo not given)	-1.1	-0.1	3.0	39.7*
CN(C)c1ccc(CCCNS(=O)(=O)c2ccccc2F)cc1	1.1	-0.5	4.4	-16.4
C=CCn1c(SCCC(=O)Nc2ccc(F)cc2)nc2sc3c(c2c1=O)CCC3	1.2	-0.3	0.5	14.6
COC(=O)C1=C(C)N=C2SCC(=O)N2C1c1ccc(N(C)C)cc1 (stereo not given)	0.9	-0.1	17.1	16.0
CCN1CCN(c2ncn(-c3ccc(Nc4nccc(-c5cccc(N6CCOCC6)c5)n4)cc3)n2)CC1	-0.3	-0.1	7.2	55.0*
COc1ccc(/C=N/NC(=O)c2cc(C)[nH]n2)c(OC)c1	-1.8	2.3*	20.8	-13.4
COc1cccc(CN(C)C(=O)c2cnc3cc(-c4cn[nH]c4)ccn23)c1	-1.3	-0.1	-4.8	45.6*
COc1ccc(-c2nc(N3CCC(C)CC3)c3ccccc3n2)cc1OC	0.7	0.0	0.0	-1.1
OCCC1CCCCN1c1ccnc2c(-c3ccc(Cl)cc3)cnn12 (stereo not given)	0.4	0.4	-10.8	47.1*
CCOc1cc(Br)c(/C=C2/NC(=O)NC2=O)cc1OCC	0.5	-0.1	6.6	44.1*
CC1=Nc2cc(C(=O)NCCN(C)C)ccc2Sc2ccc(Br)cc21	-0.6	-0.3	10.0	60.0*
Cc1nc2c(-c3ccc(F)cc3)c(C)nn2c(NCCCN2CCOCC2)c1C	1.3	0.1	1.6	-3.1
O=C1NC(=O)N(Cc2ccco2)C(=O)/C1=C/c1ccc(N2CCOCC2)cc1	-0.6	0.2	73.2*	8.1
Brc1ccc(-c2nnc3sc(CN4CCOCC4)cn23)cc1	0.0	0.1	13.2	1.6
CC(C)(C)c1ccc(C(=O)Nc2ccc3c(c2)CN(C(=O)c2ccco2)CC3)cc1	2.5	0.2	6.6	85.7*
CS/C(=C\[N+](=O)[O-])Nc1ccc(C(C)C)cc1	-0.5	0.1	-15.9	53.5*
COc1cc(OC)cc(C(=O)Nc2cc3nn(-c4ccccc4)nc3cc2C)c1	1.0	-0.1	-1.0	-2.0
Fc1cccc(F)c1Nc1ccc(Br)cn1	-0.8	-0.4	10.7	0.2
Cc1ccc(-c2cc3ncc(C#N)c(-c4cccc(C)c4)n3n2)cc1	-1.6	0.5	21.3	-1.4
Cc1ccc(S(=O)(=O)N2CCN(CN3C(=O)NC4(CCC(C)CC4)C3=O)CC2)cc1 (stereo not given)	0.4	0.1	3.9	2.3
CCCCCOc1ccc(N2C(=O)CSC23C(=O)Nc2ccccc23)cc1 (stereo not given)	-0.4	-0.1	5.7	4.0
